Compound activity from PubChem BioAssay.
Rows were chosen to be rich in hits. Some 3.3% of all compounds tested hit in one or more screens of this group.
Mcl1 Bid PPI: Mcl-1/Bid interaction inhibition; Q07820; TR-FRET Mcl-1/Bid-Dy647 peptide binding, 1536-well; inhibition, % at 21.7 µM; 220,000 compounds, 0.97% hits; AID 1021;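 active means compounds that cut the binding signal by more than half at the single screening dose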;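 further: His-tagged Mcl-1 with europium anti-His antibody binding Bid BH3 peptide; 0% = Mcl-1 plus peptide wells and 100% = peptide-only wells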
Bim-Mcl-1: human Bim-Mcl-1 interaction inhibition; inhibition, % at 10 µM; Q07820; Bead-based flow cytometry, Bim peptide-Mcl-1 binding; 190,000 compounds, 0.1% hits; AID 1009; in the data active means inhibition above about 40%;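 further: 0% = no compound tracer wells and 100% = peptide blocker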
14-3-3 Bad inh: disrupts binding of bovine 14-3-3 zeta to phospho-Bad peptide. AID 781. inhibition, % at 21.7 µM. TR-FRET 14-3-3zeta/Dy647-pBad peptide displacement, 1 h. P63103. 220,000 compounds, 0.71% hits;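 active means inhibition above about 70%, limit read from the data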;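 further: 0% = full 14-3-3 plus peptide FRET controls and 100% = background without 14-3-3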
Mcl1 Noxa PPI: Mcl-1/Noxa interaction inhibition. inhibition, % at 21.7 µM. TR-FRET Mcl-1/Noxa peptide binding, 2 h. 220,000 compounds, 1.5% hits;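 active means compounds that cut the protein-peptide binding signal by more than 50% relative to plate controls in a single-dose test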;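 further: His-tagged Mcl-1 with rhodamine Noxa BH3 peptide and terbium anti-His antibody; 0% = Mcl-1 plus Noxa peptide wells and 100% = peptide-only wells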
NCF1 inh: blocks human p47phox regulatory protein of NADPH oxidases | inhibition, % at 24.7 µM | p47phox/p22phox peptide binding, fluorescence polarization, 2 h | P14598 | 220,000 compounds, 0.53% hits;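 further: 0% = p47phox with labelled peptide and 100% = labelled peptide alone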
eIF4E 4G PPI: inhibitors of eIF4E and eIF4G interaction in translation initiation. TR-FRET eIF4E-eIF4GI(517-606) binding, 2 h. inhibition, % at 21.7 µM. 220,000 compounds, 0.37% hits. AID 782;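 further: 0% = full FRET control wells and 100% = background wells lacking eIF4GI fragment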
* marks the source's active call; other numbers are inactive results; · = not tested or not shown.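 How the source made its calls, unless noted: active means inhibition above about 30% (limit read from the data); inactive means the rest.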

SMILES	Mcl1 Bid PPI	Bim-Mcl-1	14-3-3 Bad inh	Mcl1 Noxa PPI	NCF1 inh	eIF4E 4G PPI
COc1ccc(OC)c(/C=N/NC(=O)CN2CCSCC2)c1	9	-4	12	18	-16	1
Cc1ccc(-c2nc(NC(=O)CSc3cc(C)c4ccccc4n3)ns2)cc1	-23	-425	75*	-212	52*	15
O=C(Cn1nnc2c(cnn2-c2ccc(F)cc2)c1=O)Nc1ccccc1C(F)(F)F	-27	-4	-6	3	-1	0
O=C1CS/C(=N\C(=O)N2c3ccccc3Sc3ccccc32)N1	0	-1	-8	69*	-58	1
COc1cc(OC)cc(C(=O)N[C@H](C(=O)OCC(=O)NC(=O)c2cccn2C)C(C)C)c1	92*	0	-13	16	-7	3
Cn1cnnc1SCC(=O)Nc1nc(-c2ccccc2)cs1	-5	-2	-2	56*	-12	2
CCN1CCN(c2ccc(NC(=O)CCc3c(C)nc4c(-c5ccc(F)cc5)c(C)nn4c3C)cc2)CC1	-37	0	4	24	2	1
CCOC(=O)N1CCN(c2ccc(C(=O)CC)cc2F)CC1	-11	3	-11	-4	9	5
Cc1cccc(OCC(=O)O/N=C(\N)c2ccc(Br)cc2)c1	-16	·	-6	-1	-6	-5
Cc1cc(C)n(CC2CC(=O)N(c3ccc(Cl)cc3)C2=O)n1 (centres undefined)	-1	·	-5	7	23	1
CCCOc1ccc(C(=O)NCC(c2ccco2)N(C)C)cc1OC (centres undefined)	95*	-5	-11	-11	-19	2
CCOC(=O)c1c(C)[nH]c(C(=O)COC(=O)CNC(=O)c2ccc(Cl)cc2Cl)c1C	-4	-3	-27	5	-9	2
COc1ccc(CCNC(=O)Cn2cnc3ccccc3c2=O)cc1OC	-6	-3	-4	11	-1	0
O=C(Nc1ccccc1)c1cccc(=O)o1	-7	·	-1	4	-21	-2
Cc1cc(C)c2nc(-c3ccccn3)cc(C(=O)Nc3ccc(S(=O)(=O)Nc4cc(C)on4)cc3)c2c1	-3	-1	-2	36	-34	6
CS(=O)(=O)N(CC(=O)NC1CCCC1)C1CCCCC1	-13	-4	11	14	1	-1
CNC[C@H](O)c1ccc(O)c(O)c1	-6	0	2	15	51*	-5
O=C(c1ccccc1)c1ccc(OCCCCN2CCCCC2)cc1	43	0	74*	21	-1	-5
CCOC(=O)c1ccc2nc(C)cc(Nc3cccc(C(=O)O)c3)c2c1	-18	0	-8	-2	-10	2
Cc1ccc(-c2cc(-c3n[nH]c(=S)n3C)c3ccccc3n2)cc1	-54	-4	-26	14	-4	7
Cc1cccc(-n2ncc(C#N)c2N)c1	-38	-2	·	-12	172*	·
Cc1cc(N2CCN(c3ccccn3)CC2)n2cc(-c3ccccc3)nc2n1	-13	0	-13	5	-2	-11
O=C1N/C(=N/N=C/c2ccccc2)SC1(c1ccccc1)c1ccccc1	-9	0	-8	10	1	-1
C#Cc1ccc([C@@H]2C=C(C(=O)O)O[C@H](OCc3ccc(CO)cc3)C2)cc1	-3	-1	7	9	·	0
CCOC(=O)N1CCN(C(=O)COc2ccc3c(c2)C(=O)CC2(CCN(C(C)=O)CC2)O3)CC1	-5	0	95*	-14	-4	-2
CCN(CC)S(=O)(=O)c1ccc(OC)c(NC(=O)Cn2cnc3c2c(=O)n(C)c(=O)n3C)c1	8	0	-19	-2	-5	-1
CN1C(=O)C2(C(C#N)=C(N)Oc3n[nH]c(-c4ccc(Cl)cc4)c32)c2ccccc21 (centres undefined)	-18	-1	-3	12	-5	7
Cc1cc2ncn(/N=C/c3ccc([N+](=O)[O-])s3)c2cc1C	26	-1	4	87*	-10	1
COc1ccc(S(=O)(=O)N(C)c2ccc(C(=O)N3CCCCC3)cc2)cc1OC	-9	·	1	-6	-4	-1
